{
  "source": "ChEMBL document CHEMBL1157539",
  "about": "“Thousands of chemical starting points for antimalarial lead identification” (Nature, 2010)",
  "data": [
    {"tested_on": "HepG2", "assay": "GSK_TCMDC: Percent inhibition of human HepG2 cell line. Test compounds present at 10uM.", "type": "functional", "units": {"Inhibition": "%"}, "values": [
      {"smiles": "O=C(O)C(F)(F)F.Oc1ccc(CCNc2nc(NCc3cccc(OCc4cccc(F)c4)c3)nc(N3CCNCC3)n2)cc1", "Inhibition": 27},
      {"smiles": "Cc1cccc(CCCNC(=O)CN(c2cccc(C(F)(F)F)c2)S(=O)(=O)c2ccc(C(F)(F)F)cc2)c1", "Inhibition": 9},
      {"smiles": "O=C(Nc1ccc2c(c1)CCN2C1CCN(Cc2ccc(C(F)(F)F)cc2F)C1)c1ccco1", "note": "(stereo unspecified)", "Inhibition": 9},
      {"smiles": "N#Cc1cncc(-c2nc3c(N4CCC(N5CCCC5)CC4)cccc3n2CCNCc2ccccc2)c1.O=C(O)C(F)(F)F", "Inhibition": 3},
      {"smiles": "O=C(/C=C/c1ccc(Cl)c(Cl)c1)NCCCCCN1CCC(NC(=O)NC2CCCCCC2)CC1", "Inhibition": 15},
      {"smiles": "Cc1cc(N2CCCC2)nc(Nc2ccc(NC(=O)C(C)C)cc2)n1", "Inhibition": 40},
      {"smiles": "COCCCC1C(=O)OC2CCCC21", "note": "(stereo unspecified)", "Inhibition": 0},
      {"smiles": "CCOC(=O)c1cc(C(=O)NCCCCN2CCC(c3ccc(CC)cc3OCC)CC2)ccc1-c1ccc(C(F)(F)F)cc1", "Inhibition": 74},
      {"smiles": "Cc1cc(C(=O)Nc2ccc(OCc3ccccc3)cc2)on1", "Inhibition": 1},
      {"smiles": "Cc1nc(Nc2ccncc2)cc(-c2ccncc2)n1", "Inhibition": 6},
      {"smiles": "O=C(Nc1ccc(-c2ccc(-c3nc4ccccc4[nH]3)s2)cc1)Nc1ccsc1", "Inhibition": 25},
      {"smiles": "FC(F)(F)c1ccc2[nH]c(-c3ccc(-c4cccc(CNCc5cnn(-c6ccccc6)n5)c4)cc3)nc2c1.O=C(O)C(F)(F)F", "Inhibition": 19},
      {"smiles": "Cc1[nH]c(C)c(-c2ccc(Nc3ccc(C(F)(F)F)cn3)cc2)c(=O)c1Br", "Inhibition": 30},
      {"smiles": "COc1ccc2nccc(N(C)CC3(O)CCN(CC(O)c4ccc5c(c4)NC(=O)CS5)CC3)c2n1.Cl", "note": "(stereo unspecified)", "Inhibition": 1},
      {"smiles": "CCCN1CCC2(CC1)NC(C(=O)NCCC(C)C)Cc1c2[nH]c2cc(Cl)ccc12", "note": "(stereo unspecified)", "Inhibition": 13},
      {"smiles": "O=c1cc(NCCCNCc2cc(Cl)cc(Cl)c2OCc2ccc(Cl)cc2)[nH]c2ccccc12", "Inhibition": 6},
      {"smiles": "O=[N+]([O-])c1ccc(C=NNc2nc3ccccc3[nH]2)cc1", "Inhibition": 11},
      {"smiles": "CC(C)c1ccc(Nc2nc(NCCc3c[nH]cn3)nc(NCc3ccccc3)n2)cc1", "Inhibition": 1},
      {"smiles": "O=C(Nc1cccc(-c2ccc(CN3CCC(O)CC3)cc2)c1)c1cccc(Cl)c1.O=C(O)C(F)(F)F", "Inhibition": 11},
      {"smiles": "O=S(=O)(Nc1ccc(CCN2CCC(N3CCCCC3)CC2)cc1)c1ccc2ccccc2c1", "Inhibition": 44},
      {"smiles": "CCN(CC)CCCN(C(=O)Nc1ccc(C#N)cc1)c1nc(-c2ccc(F)cc2)cs1", "Inhibition": 36},
      {"smiles": "Cl.N=C(N)c1ccc(Nc2nc(Nc3ccc(-c4ccccc4)cc3)ncc2[N+](=O)[O-])cc1", "Inhibition": 11},
      {"smiles": "CCc1ccnc2c(N3CCCC3=O)cc(C(=O)N[C@@H](Cc3ccccc3)[C@H](O)CNC3CCOCC3)cc12.O=CO", "Inhibition": 2},
      {"smiles": "CCN(C1CCCCC1)S(=O)(=O)c1ccc(OC)c(N2CCN(C(=O)C(Cl)(Cl)Cl)CC2)c1", "Inhibition": 0},
      {"smiles": "c1ccc(CN2CCN(c3cc(-c4cncc(-c5ccccc5)c4)nc(-c4ccccc4)n3)CC2)cc1", "Inhibition": 9},
      {"smiles": "O=C(c1cc(-c2cccs2)n[nH]1)N1CCN(S(=O)(=O)c2ccc(Cl)s2)CC1", "Inhibition": 20}
    ]}
  ]
}
